Here are results for 30 compounds from PubChem BioAssay (NCATS).

Each structure is given as a SMILES string. Several values for one entry are separate records, joined by “and”; a condition that tells them apart may be missing. Identical values can stand only once. Records with an inconclusive call do not appear. More than one record can exist for a structure, and the calls need not agree. Activity calls are given as the source filed them. Unless noted, calls follow the shape of the dose curve; as a rule, active = well fitted curve in the direction sought with a large enough effect; inconclusive = small, poorly fitted or top-dose-only effect, or another doubt; inactive = no such curve, though single readings can be large; an effect the other way counts as inactive or inconclusive.

In assay [1] the target is Atrial natriuretic peptide receptor 1 (Homo sapiens) (UniProt P16066). The assay is described as follows: Natriuretic polypeptide receptor (hNpr1) antagonism - Pilot screen (AID 1347049; calls by dose curve;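 also: agonist-evoked cGMP luminescence read 20 min after hNppA addition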; also: potency is read from the fitted curve at half-maximal effect). Put shortly:
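HEK293 cells co-expressing hNpr1 and the GloSensor pGS-40F cGMP luciferase sensor were preloaded with 2% GloSensor reagent for 2 h. Compounds were added for 30 min at room temperature, then cells were stimulated with 0.1 nM hNppA for 20 min before luminescence readout.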

For assay [2], the target named is Atrial natriuretic peptide receptor 2 (Homo sapiens) (UniProt P20594). The assay is described as follows: Natriuretic polypeptide receptor (hNpr2) antagonism - Pilot subtype selectivity assay (AID 1347050; calls by dose curve; also: potency is read from the fitted curve at half-maximal effect). A digest of the protocol: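 cGMP-sensor HEK293/hNpr2 cells; 2% GloSensor reagent 2 h RT; compounds 30 min; baseline luminescence read; 1 nM hNppC agonist 20 min RT; final luminescence read by CCD camera. Antagonism = reduced post-agonist signal.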

Assay [3] in a line: NS1 protein of Zika virus - qHTS assay to identify small molecule inhibitors in human HEK 293 cells (AID 1347053). Also: nearly all actives have a fitted effect of over 55% in size. Also: potency is read from the fitted curve at half-maximal effect. Put shortly: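 HEK 293 cells, seeded 20 h at 37 C, were pretreated with compound 1 h, then infected with ZIKV MR766 (MOI = 0.5) for 24 h. NS1 was read by TR-FRET with two anti-NS1 antibodies, normalized to uninfected and infected wells.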
A general note: In qHTS, concentration-response curves come from the screen itself.

Assay [4] concerns the target Parathyroid hormone/parathyroid hormone-related peptide receptor (Homo sapiens) (UniProt Q03431). The assay is described as follows: qHTS for PTHR1 Agonists: Optimization Screen against the NCGC LOPAC library (AID 1347079).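 Also: GloSensor cAMP luminescence in HEK-293 GP2 cells expressing human PTHR1 with IBMX.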 Put shortly: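 Agonist readout: GloSensor cAMP luminescence, read after 15 min at room temperature. HEK-293-derived GP2 line carries PTHR1; compounds tested as a titration for 1 hr at 37C in presence of IBMX. M-PTH (1-15) served as control.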

Assay [5] is described as follows: qHTS of pediatric cancer cell lines to identify multiple opportunities for drug repurposing: Primary screen for TC32 cells (AID 1347089). Also: nearly all actives have a fitted effect of over 60% in size. Also: potency is read from the fitted curve at half-maximal effect. A digest of the protocol: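 Measured quantity: luminescence from CellTiter-Glo, reflecting metabolically active TC32 cells following 48 h of compound. Curves came straight from multi-point titrations, with 8 or 11 points in primary and 11 in confirmatory screening.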

A short description of assay [6]: qHTS of pediatric cancer cell lines to identify multiple opportunities for drug repurposing: Primary screen for DAOY cells (AID 1347090). Also: nearly all actives have a fitted effect of over 55% in size. Also: potency is read from the fitted curve at half-maximal effect. Put shortly:
(§1)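 Eight- or eleven-point concentration series, 48 h treatment at 37 degrees C in growth media; readout CellTiter-Glo luminescence. Potency and efficacy were taken from the concentration-response curves.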

The nature of assay [7]: Natriuretic polypeptide receptor (hNpr1) antagonism - Pilot counterscreen GloSensor control cell line (AID 1347045; calls by dose curve; also: potency is read from the fitted curve at half-maximal effect). Put shortly:
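HEK293 cGMP GloSensor cells preloaded 2 h with 2% GloSensor reagent, then compound 30 min before baseline luminescence read. Stimulated with 50 uM sodium nitroprusside, 20 min at room temperature, then read again; counterscreen for Npr1 antagonism.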

Assay [8] concerns the target T1, Tyrosine-protein phosphatase non-receptor type substrate 1 (Homo sapiens) + Leukocyte surface antigen CD47 (Homo sapiens) (UniProt P78324+Q08722). The assay is described as follows: CD47-SIRPalpha protein protein interaction - HTRF assay qHTS validation (AID 1347058; active = well fitted curve in the direction sought with a large enough effect in the signal ratio, not every such curve was filed as active; the % refers to the signal ratio; also: series mostly up to about 38 µM). A digest of the protocol:
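TR-FRET read (Ch1/Ch2 ratio) of soluble extracellular CD47 and Avi-biotinylated SIRPalpha domains in PBS pH 7.4 with 0.05% IGEPAL; 7-point compound titration. Sequential 30 min room-temperature steps; non-biotinylated SIRPalpha as control inhibitor.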
On the technique in general: In TR-FRET formats the signal depends on donor and acceptor labels being close together.

Assay [9] deals with T1, Tyrosine-protein phosphatase non-receptor type substrate 1 (Homo sapiens) + Leukocyte surface antigen CD47 (Homo sapiens). The assay is described as follows: CD47-SIRPalpha protein protein interaction - Alpha assay qHTS validation (AID 1347059).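 Also: bead proximity luminescence from CD47 binding SIRPalpha after compound preincubation with SIRPalpha.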 Put shortly: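 Soluble extracellular domains: Avi-tag biotinylated SIRPalpha (25 nM) preincubated 30 min RT with compound, then 6His-CD47 (12.5 nM) 30 min; Ni-NTA acceptor and streptavidin donor beads (10 ug/mL) 30 min, AlphaScreen read. PBS pH 7.4, 0.05% IGEPAL.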

Assay [10] can be described thus: qHTS of pediatric cancer cell lines to identify multiple opportunities for drug repurposing: Primary screen for SJ-GBM2 cells (AID 1347091). Also: potency is read from the fitted curve at half-maximal effect. A digest of the protocol: as §1

Atrial natriuretic peptide receptor 2 (Homo sapiens), sequence (P20594 whole entry, looked up): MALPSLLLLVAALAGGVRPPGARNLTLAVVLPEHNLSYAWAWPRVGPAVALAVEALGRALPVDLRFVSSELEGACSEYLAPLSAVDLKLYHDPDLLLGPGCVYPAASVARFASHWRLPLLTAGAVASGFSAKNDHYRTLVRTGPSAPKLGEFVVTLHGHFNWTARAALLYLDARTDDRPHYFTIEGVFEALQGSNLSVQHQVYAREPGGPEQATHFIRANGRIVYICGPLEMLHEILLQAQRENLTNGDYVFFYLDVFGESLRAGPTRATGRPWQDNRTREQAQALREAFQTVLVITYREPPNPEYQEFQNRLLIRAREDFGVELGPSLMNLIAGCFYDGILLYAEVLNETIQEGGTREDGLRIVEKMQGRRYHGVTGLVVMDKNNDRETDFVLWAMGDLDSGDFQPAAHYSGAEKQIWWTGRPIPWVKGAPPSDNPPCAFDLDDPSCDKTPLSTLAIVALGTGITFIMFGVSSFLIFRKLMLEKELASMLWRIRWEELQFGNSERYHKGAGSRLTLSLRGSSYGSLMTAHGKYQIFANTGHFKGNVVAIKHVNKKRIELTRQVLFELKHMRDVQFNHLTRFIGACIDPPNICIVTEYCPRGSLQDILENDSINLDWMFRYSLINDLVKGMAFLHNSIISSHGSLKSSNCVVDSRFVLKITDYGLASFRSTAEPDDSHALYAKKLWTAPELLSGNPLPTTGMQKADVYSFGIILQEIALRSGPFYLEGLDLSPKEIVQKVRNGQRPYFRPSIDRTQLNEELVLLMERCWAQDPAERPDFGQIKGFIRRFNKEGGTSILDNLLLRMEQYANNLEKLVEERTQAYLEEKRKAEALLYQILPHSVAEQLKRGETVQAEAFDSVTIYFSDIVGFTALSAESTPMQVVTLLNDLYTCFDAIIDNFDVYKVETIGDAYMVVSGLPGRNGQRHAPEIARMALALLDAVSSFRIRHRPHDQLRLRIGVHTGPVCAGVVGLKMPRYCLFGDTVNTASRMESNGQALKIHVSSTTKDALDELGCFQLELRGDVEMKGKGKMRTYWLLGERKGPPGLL
Parathyroid hormone/parathyroid hormone-related peptide receptor (Homo sapiens), sequence (Q03431 whole entry, looked up): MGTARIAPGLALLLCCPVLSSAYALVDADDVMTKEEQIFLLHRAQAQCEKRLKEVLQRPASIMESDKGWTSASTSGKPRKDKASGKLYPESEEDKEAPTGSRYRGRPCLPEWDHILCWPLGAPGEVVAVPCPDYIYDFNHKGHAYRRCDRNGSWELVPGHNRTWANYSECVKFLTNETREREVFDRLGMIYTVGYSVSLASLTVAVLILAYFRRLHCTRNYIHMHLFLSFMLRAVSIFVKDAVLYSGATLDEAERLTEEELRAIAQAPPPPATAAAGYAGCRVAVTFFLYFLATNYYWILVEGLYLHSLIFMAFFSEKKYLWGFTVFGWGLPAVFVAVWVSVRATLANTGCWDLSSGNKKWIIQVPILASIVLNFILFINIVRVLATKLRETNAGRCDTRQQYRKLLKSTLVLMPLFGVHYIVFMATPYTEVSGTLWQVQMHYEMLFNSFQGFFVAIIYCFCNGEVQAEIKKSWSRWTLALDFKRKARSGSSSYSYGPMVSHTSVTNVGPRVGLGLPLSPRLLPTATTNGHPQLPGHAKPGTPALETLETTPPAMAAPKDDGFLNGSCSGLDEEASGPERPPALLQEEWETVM
Atrial natriuretic peptide receptor 1 (Homo sapiens), sequence (P16066 whole entry, looked up): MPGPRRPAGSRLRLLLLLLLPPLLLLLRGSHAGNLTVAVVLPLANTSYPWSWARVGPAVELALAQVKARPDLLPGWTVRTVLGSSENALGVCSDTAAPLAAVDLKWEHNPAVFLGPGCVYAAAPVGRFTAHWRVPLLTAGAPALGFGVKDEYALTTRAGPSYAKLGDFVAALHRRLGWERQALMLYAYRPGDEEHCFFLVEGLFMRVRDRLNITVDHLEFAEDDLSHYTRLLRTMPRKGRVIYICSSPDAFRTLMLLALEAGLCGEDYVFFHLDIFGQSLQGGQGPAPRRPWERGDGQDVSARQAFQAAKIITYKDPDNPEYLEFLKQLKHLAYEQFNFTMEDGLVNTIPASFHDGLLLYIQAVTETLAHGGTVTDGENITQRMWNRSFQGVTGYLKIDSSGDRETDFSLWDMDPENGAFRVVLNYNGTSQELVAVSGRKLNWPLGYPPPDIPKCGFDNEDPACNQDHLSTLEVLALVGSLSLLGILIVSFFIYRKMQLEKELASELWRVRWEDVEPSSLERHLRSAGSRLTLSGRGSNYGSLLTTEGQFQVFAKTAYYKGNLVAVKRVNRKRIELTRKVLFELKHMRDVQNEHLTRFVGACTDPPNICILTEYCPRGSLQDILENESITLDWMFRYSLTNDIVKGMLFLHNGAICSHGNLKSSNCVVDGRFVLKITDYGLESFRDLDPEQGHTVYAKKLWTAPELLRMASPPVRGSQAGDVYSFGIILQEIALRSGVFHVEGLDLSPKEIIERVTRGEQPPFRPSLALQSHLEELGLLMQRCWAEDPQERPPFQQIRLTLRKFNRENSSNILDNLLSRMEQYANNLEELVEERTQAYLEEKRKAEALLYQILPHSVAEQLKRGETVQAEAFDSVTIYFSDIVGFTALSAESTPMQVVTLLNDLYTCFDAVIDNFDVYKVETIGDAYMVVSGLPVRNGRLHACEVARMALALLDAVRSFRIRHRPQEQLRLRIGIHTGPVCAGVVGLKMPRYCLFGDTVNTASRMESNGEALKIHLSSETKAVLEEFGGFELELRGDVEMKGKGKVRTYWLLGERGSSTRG
T1 sequence (P78324 whole entry, looked up, the tested form may be a part): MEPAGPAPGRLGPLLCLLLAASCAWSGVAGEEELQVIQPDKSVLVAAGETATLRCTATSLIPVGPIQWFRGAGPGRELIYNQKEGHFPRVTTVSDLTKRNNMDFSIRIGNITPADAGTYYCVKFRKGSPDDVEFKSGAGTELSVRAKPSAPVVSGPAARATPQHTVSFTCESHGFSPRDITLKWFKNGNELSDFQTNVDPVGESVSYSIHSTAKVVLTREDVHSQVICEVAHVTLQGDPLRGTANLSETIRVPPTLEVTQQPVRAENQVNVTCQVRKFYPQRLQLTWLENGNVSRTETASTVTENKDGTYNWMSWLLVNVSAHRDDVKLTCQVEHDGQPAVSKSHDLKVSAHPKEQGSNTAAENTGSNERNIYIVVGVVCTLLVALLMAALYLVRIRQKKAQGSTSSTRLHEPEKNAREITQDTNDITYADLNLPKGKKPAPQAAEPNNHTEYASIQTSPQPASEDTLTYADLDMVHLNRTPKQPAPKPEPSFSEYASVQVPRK
T1 sequence (Q08722 whole entry, looked up, the tested form may be a part): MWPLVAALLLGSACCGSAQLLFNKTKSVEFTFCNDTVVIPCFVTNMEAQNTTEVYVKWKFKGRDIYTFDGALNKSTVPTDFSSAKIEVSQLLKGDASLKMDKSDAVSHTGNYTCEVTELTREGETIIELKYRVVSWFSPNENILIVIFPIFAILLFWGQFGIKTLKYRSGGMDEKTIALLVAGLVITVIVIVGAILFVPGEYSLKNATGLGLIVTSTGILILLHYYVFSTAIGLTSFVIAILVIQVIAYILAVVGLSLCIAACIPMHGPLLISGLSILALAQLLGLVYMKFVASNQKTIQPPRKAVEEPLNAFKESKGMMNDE

Consider `CCN(CC)CC#CCOC(=O)C(O)(c1ccccc1)C1CCCCC1` (stereo not given), for which the Potency entry in [1], in [2], in assay [3], in assay [5] and in assay [6] was “inactive” each time. Besides, the compound was called inactive in [4].

`CCC(C)(C)c1ccc(CC(C)CN2C[C@@H](C)O[C@@H](C)C2)cc1` (stereo not given in full): the Potency result in assay [3], in assay [5] and in assay [6] was “inactive” each time.

As for `CC(N)C12CC3CC(CC(C3)C1)C2` (stereo not given), the Potency result in assay [3], in assay [5] and in assay [6] was “inactive” each time.

On to `COc1ccc(C(=O)CC(=O)c2ccc(C(C)(C)C)cc2)cc1`, for which the Potency entry in assay [3] is “inactive”.

As for `NC(=O)c1ccc2[nH]ccc2c1`, the Potency entry in assay [7], in assay [1], in assay [2], in assay [5], in [6] and in assay [10] was “inactive” throughout. In addition, the result in [8], in assay [9] and in assay [4] was inactive.

As for `CC(C)NCC(O)c1ccc(NS(C)(=O)=O)cc1` (stereo not given), the Potency entry in assay [7], in assay [1], in [2], in [3], in assay [5] and in assay [10] was “inactive” each time. For the same compound, the outcome in [8], in assay [9] and in [4] was inactive.

As to `O=C(NCC1CN(c2ccc(N3CCOCC3=O)cc2)C(=O)O1)c1ccc(Cl)s1` (stereo not given), the Potency entry in assay [3], in [5] and in [6] was “inactive” each time.

With `CCCCS(=N)(=O)CCC(N)C(=O)O` (stereo not given), the Potency result in assay [7], in assay [1], in [2], in [3], in assay [5] and in [6] was “inactive” in each case. For the same compound, the Potency entry in assay [10] is “inactive”. Further, the result in assay [8], in assay [9] and in assay [4] was inactive.

`Cc1ncc([N+](=O)[O-])n1CCO`: the Potency entry in assay [3], in [5] and in assay [6] was “inactive” throughout.

Take `CNS(=O)(=O)CCc1ccc2[nH]cc(C3CCN(C)CC3)c2c1`: the Potency entry in assay [3], in [5] and in assay [6] was “inactive” throughout. Further, the outcome in [8] and in assay [9] was inactive.

In the case of `OCc1ccc(-c2nn(Cc3ccccc3)c3ccccc23)o1`, the Potency entry in assay [7], in assay [1], in [3], in assay [5], in [6] and in assay [10] was “inactive” each time. In addition, the result in [8], in [9] and in [4] was inactive.

On to `N[C@@H](Cc1ccc(O)c(O)c1)C(=O)O`, for which the Potency result in assay [7], in assay [2], in assay [5] and in assay [6] was “inactive” throughout. Also, the outcome in assay [8], in assay [9] and in assay [4] was inactive.

In the case of `CC1=C(C(=O)O)N2C(=O)[C@@H](NC(=O)C(N)c3ccccc3)[C@H]2SC1` (stereo not given in full), the Potency entry in assay [7], in [1], in assay [2], in assay [3] and in assay [6] was “inactive” each time. The outcome in assay [9] and in assay [4] was inactive.

`Cc1cccc(N(C)C(=S)Oc2ccc3ccccc3c2)c1`: the Potency entry in [3], in assay [5] and in assay [6] was “inactive” throughout.

Take `COc1ccc2c(c1)c(CC(=O)OCC(=O)O)c(C)n2C(=O)c1ccc(Cl)cc1`: the Potency entry in assay [3], in assay [5] and in [6] was “inactive” each time.

With `CN(C)CCc1c[nH]c2ccc(CS(=O)(=O)N3CCCC3)cc12`, the Potency entry in assay [3], in [5] and in assay [6] was “inactive” throughout.

Turning to `Cc1ccc(S(=O)(=O)N[C@@H](Cc2ccccc2)C(=O)CCl)cc1`, the Potency in [7] was 3.29 µM (active); in assay [1], 12 µM (active); in [2] it was 5.85 µM (active); in [10], 9.35 µM (active). For the same compound, the Potency entry in [3] and in assay [5] was “inactive” each time. Further, the outcome in assay [8], in [9] and in assay [4] was inactive.

Take `CCCc1nc(C)c2c(=O)[nH]c(-c3cc(S(=O)(=O)N4CCN(CC)CC4)ccc3OCC)nn12`: the Potency result in [3] is “inactive and 10.5 µM (active)”. In addition, the Potency entry in assay [5] is “inactive”.

On to `CC(=O)[C@H]1CC[C@H]2[C@@H]3CCC4=CC(=O)CC[C@]4(C)[C@H]3CC[C@]12C`, for which the Potency entry in assay [2], in [3] and in assay [5] was “inactive” each time. The result in assay [8], in assay [9] and in [4] was inactive.

On to `CC1CC2C3CCC4=CC(=O)C=C[C@]4(C)[C@@]3(F)[C@@H](O)C[C@]2(C)[C@@]1(O)C(=O)CO` (stereo not given in full), for which the Potency result in assay [7], in assay [1], in assay [2], in assay [5], in [6] and in assay [10] was “inactive” throughout. Further, the result in [8], in [9] and in assay [4] was inactive.

For the compound `CCN(CC)CCn1c(=O)c(Cc2ccc(OC)cc2)nc2ccccc21`, the Potency result in assay [1], in [3], in assay [5], in assay [6] and in assay [10] was “inactive” throughout. Moreover, the result in assay [9] and in assay [4] was inactive.

Turning to `Cc1nnc(C(=O)NC(C)(C)c2nc(C(=O)NCc3ccc(F)cc3)c(O)c(=O)n2C)o1`, the Potency entry in assay [3], in [5] and in assay [6] was “inactive” throughout.

In the case of `CCCCOc1ccc(CC(=O)NO)cc1`, the Potency entry in [3] and in [5] was “inactive” in each case. Moreover, the Potency in assay [6] is 11.8 µM (active).

`Cc1nnc(NS(=O)(=O)c2ccc(N)cc2)s1`: the Potency result in assay [3] and in assay [5] was “inactive” each time.

Turning to `COc1cc2ncnc(Nc3cccc(Cl)c3)c2cc1OC`, the Potency result in [7], in assay [1], in assay [2], in [3] and in assay [5] was “inactive” in each case. For the same compound, in assay [9], the result was inactive.

On to `COCCCOc1cc(C[C@@H](C[C@H](N)[C@@H](O)C[C@H](C(=O)NCC(C)(C)C(N)=O)C(C)C)C(C)C)ccc1OC`, for which the Potency entry in assay [3], in [5] and in assay [6] was “inactive” in each case.

As for `O=C(O)C1CCCN(CCC=C(c2ccccc2)c2ccccc2)C1` (stereo not given), the Potency entry in assay [7], in [1], in assay [2], in [3], in [5] and in [6] was “inactive” throughout. Moreover, the outcome in assay [8], in assay [9] and in [4] was inactive.

`O=S(=O)(O)CCS`: the Potency entry in [3], in [5] and in assay [6] was “inactive” throughout.

Take `C[C@@H](NCCCc1cccc(C(F)(F)F)c1)c1cccc2ccccc12`: in assay [3], the Potency entry was “inactive”.

Regarding `COc1cc2nc(N3CCCN(C)CC3)nc(NC3CCN(Cc4ccccc4)CC3)c2cc1OC`, the Potency entry in assay [7] and in assay [1] was “inactive” throughout. The outcome in assay [8], in assay [9] and in assay [4] was inactive. Also, the Potency in assay [5] is 20.8 µM (active); in [6] it was 18.7 µM (active); in assay [10], 14.8 µM (active).
